According to PubChem BioAssay (EPA / NIEHS):
Activity calls are given as the source filed them. How the source made its calls: active means hit-call score of the fitted dose curve at least 0.9, where 1 is the maximum; inactive means score below 0.9.

Legend:
[1] = target: Bile acid receptor (Homo sapiens) (UniProt Q96RI1); assay: ATG_IR1_CIS: Attagene CIS-FACTORIAL HepG2 Assay for human Nuclear Receptor Subfamily 1 Group H Member 4 (NR1H4), IR1 submotif (AID 2282946); details: IR1 reporter transcription, actives raise or lower the signal
Sequence of Bile acid receptor (Homo sapiens) (Q96RI1 whole entry, looked up): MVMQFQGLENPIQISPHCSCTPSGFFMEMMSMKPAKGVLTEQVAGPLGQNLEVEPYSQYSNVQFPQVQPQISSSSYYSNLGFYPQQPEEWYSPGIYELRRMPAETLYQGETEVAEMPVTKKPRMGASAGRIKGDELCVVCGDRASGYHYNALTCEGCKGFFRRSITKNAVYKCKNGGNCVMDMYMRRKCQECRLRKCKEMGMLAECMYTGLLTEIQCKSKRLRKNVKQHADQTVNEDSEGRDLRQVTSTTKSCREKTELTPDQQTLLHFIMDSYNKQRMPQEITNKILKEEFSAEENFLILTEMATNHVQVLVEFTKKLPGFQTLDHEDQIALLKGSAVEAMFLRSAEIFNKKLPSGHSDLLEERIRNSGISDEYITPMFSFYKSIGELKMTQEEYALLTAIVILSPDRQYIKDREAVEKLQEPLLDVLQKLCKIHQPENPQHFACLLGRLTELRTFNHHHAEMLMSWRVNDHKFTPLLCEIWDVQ
In short: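 Readout: reporter transcript levels by RT-PCR with fluorescent capillary electrophoresis, from HepG2 cells transiently transfected with multiplexed cis-regulated reporters and dosed 24 h. Gain- or loss-of-signal fitted versus DMSO negative control.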

[2] = ATG_ISRE_CIS: Attagene CIS-FACTORIAL HepG2 Assay for human Interferon Regulatory Factor 1 (IRF1) binding to an Interferon-Stimulated Response Element (ISRE) (AID 2282948); details: HepG2 ISRE cis-reporter (Attagene), mRNA transcription readout; actives raise or lower the signal
In short: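 Signal reflects induction or loss of ISRE-linked reporter mRNA in transiently transfected HepG2 cells after a 24 h treatment, detected by fluorescent RT-PCR fragments on capillary electrophoresis and normalised to DMSO.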

[3] = ATG_M_32_CIS: Attagene CIS-FACTORIAL HepG2 Assay for M32 Transcription Factor (Internal Marker) (AID 2282949); details: HepG2 Attagene cis-factorial M32 reporter, mRNA; actives raise or lower the signal;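 further: background control marker of the multiplexed CIS panel rather than a real target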
In short: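 HepG2 transfectants (cis-regulated reporter transcription units) dosed 24 h. Reporter mRNA by RT-PCR plus CE, analysed as gain or loss relative to DMSO.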

[4] = ATG_M_06_CIS: Attagene CIS-FACTORIAL HepG2 Assay for M06 Transcription Factor (Internal Marker) (AID 2282950); details: HepG2 Attagene CIS-FACTORIAL M06 internal marker reporter; actives raise or lower the signal
In short: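 Steps: transfect HepG2 with multiplexed cis-element reporter constructs; dose chemical 24 h; extract RNA with DNase treatment; reverse-transcribe, PCR-amplify, 6-FAM label, HpaI digest; separate fragments by capillary electrophoresis. Activity fitted both directions versus DMSO.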

[5] = target: Hepatocyte nuclear factor 6 (Homo sapiens) (UniProt Q9UBC0); assay: ATG_HNF6_CIS: Attagene CIS-FACTORIAL HepG2 Assay for human Hepatocyte Nuclear Factor 6 (HNF6) (AID 2282952); details: HepG2 Attagene cis-factorial HNF6 reporter transcription; actives raise or lower the signal
Sequence of Hepatocyte nuclear factor 6 (Homo sapiens) (Q9UBC0 whole entry, looked up): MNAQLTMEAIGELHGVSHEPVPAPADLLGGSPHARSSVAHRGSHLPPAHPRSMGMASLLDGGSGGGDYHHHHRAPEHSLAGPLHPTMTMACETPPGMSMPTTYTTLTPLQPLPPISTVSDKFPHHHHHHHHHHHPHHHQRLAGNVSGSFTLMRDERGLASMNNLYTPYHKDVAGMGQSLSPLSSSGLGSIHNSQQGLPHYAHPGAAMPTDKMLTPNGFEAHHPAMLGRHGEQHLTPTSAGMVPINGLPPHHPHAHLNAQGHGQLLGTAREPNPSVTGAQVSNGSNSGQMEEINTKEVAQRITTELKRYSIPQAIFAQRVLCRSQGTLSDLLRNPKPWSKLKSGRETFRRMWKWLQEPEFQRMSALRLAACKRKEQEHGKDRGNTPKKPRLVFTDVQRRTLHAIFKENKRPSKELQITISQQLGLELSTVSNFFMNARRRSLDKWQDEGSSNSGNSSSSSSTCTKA
In short: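 Activity values derive from bidirectional fitting against DMSO of reporter mRNA levels, measured by capillary electrophoresis of labelled RT-PCR products from HepG2 cells exposed 24 h.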

[6] = target: Heat shock factor protein 1 (Homo sapiens) (UniProt Q00613); assay: ATG_HSE_CIS: Attagene CIS-FACTORIAL HepG2 Assay for human Heat Shock Transcription Factor 1 (HSE) (AID 2282953); details: HepG2 HSE cis-reporter, Attagene RNA transcription; actives raise or lower the signal
Sequence of Heat shock factor protein 1 (Homo sapiens) (Q00613 whole entry, looked up, the tested form may be a part): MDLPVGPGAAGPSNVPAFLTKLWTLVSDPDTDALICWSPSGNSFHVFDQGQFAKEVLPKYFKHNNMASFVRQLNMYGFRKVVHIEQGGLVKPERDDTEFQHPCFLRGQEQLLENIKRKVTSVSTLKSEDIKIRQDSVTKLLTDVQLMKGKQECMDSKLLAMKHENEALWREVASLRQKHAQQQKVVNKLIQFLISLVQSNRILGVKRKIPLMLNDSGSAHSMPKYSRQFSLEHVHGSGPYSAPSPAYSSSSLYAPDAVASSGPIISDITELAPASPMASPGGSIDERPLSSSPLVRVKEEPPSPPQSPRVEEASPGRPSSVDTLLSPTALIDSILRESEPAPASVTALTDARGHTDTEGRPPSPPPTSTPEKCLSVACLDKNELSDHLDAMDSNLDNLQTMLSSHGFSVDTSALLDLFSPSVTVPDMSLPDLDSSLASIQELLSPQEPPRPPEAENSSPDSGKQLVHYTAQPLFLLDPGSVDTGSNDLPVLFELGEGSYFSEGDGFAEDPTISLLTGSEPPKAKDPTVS
In short: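 Cells were transfected with cis-element-driven reporter constructs, dosed for 24 h, then total RNA was reverse-transcribed and reporter cDNA amplified, FAM-labelled and digested with HpaI. Fragments were resolved by capillary electrophoresis; gain or loss was fitted against DMSO.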

[7] = ATG_MRE_CIS: Attagene CIS-FACTORIAL HepG2 Assay for human Metal Responsive Element (MRE) (AID 2282954); details: HepG2 MRE cis-reporter transcription, Attagene multiplex; actives raise or lower the signal
In short: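 Cells were transfected with cis-promoter reporter transcription units, then dosed for 24 h. RNA was reverse-transcribed, amplified, fluorescently labelled and resolved by capillary electrophoresis, and activity was fitted in both directions relative to DMSO.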

[8] = target: Paired box protein Pax-6 (Homo sapiens) (UniProt P26367); assay: ATG_Pax6_CIS: Attagene CIS-FACTORIAL HepG2 Assay for human Paired Box 6 (PAX6) (AID 2282956); details: HepG2 CIS-FACTORIAL PAX6 reporter transcription, RNA readout; actives raise or lower the signal
Sequence of Paired box protein Pax-6 (Homo sapiens) (P26367 whole entry, looked up): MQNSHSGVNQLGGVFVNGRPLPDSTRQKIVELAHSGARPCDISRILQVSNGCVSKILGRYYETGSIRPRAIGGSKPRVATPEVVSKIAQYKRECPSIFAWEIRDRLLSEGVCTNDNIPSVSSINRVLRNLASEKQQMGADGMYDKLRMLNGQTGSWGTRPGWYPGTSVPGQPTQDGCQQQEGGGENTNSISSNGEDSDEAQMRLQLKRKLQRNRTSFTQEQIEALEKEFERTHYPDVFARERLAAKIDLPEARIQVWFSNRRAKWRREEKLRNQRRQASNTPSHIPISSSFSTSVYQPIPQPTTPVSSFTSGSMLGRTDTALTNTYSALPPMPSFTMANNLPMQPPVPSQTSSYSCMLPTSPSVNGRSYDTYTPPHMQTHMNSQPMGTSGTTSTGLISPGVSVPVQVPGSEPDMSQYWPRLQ
In short: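 Values derive from bidirectional curve fitting of reporter mRNA signal relative to DMSO. HepG2 cells bearing transfected cis-regulated MRTUs were exposed for 24 h; transcripts were read by RT-PCR and capillary electrophoresis.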

[9] = ATG_PPRE_CIS: Attagene CIS-FACTORIAL HepG2 Assay for human Peroxisome Proliferator-activated Response Element (PPRE) (AID 2282958); details: HepG2 PPRE cis-element reporter, Attagene transcription factor profiling; actives raise or lower the signal
In short: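 DMSO served as negative control and baseline for bidirectional curve fitting. Signal came from PPRE-regulated reporter mRNA in HepG2 cells, measured 24 h post-dosing by RT-PCR, 6-FAM primer extension and capillary electrophoresis.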

[10] = ATG_RORE_CIS: Attagene CIS-FACTORIAL HepG2 Assay for human RAR-related Orphan Receptor Element (RORE) (AID 2282959); details: HepG2 Attagene cis-factorial RORE reporter, mRNA; actives raise or lower the signal
In short: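 Transfect HepG2 with MRTUs; treat 24 h; extract RNA; RT with oligo(dT); PCR with reporter-specific primers; 6-FAM primer extension; HpaI digest 2 h at 37 C; capillary electrophoresis. Fit vs DMSO, bidirectional.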

[11] = ATG_Sox_CIS: Attagene CIS-FACTORIAL HepG2 Assay for human SRY-box transcription factor (SOX) (AID 2282960); details: HepG2 Attagene cis-factorial SOX reporter, mRNA; actives raise or lower the signal
In short: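 Fluorescence-labelled cDNA fragments from reporter transcripts, sized by CE, give the signal. Cells: HepG2, transiently transfected with cis-regulated reporter units. Exposure 24 h; DMSO negative control; bidirectional curve fitting.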

[12] = target: Transcription factor Sp1 (Homo sapiens) (UniProt P08047); assay: ATG_Sp1_CIS: Attagene CIS-FACTORIAL HepG2 Assay for human Specificity Protein 1 (Sp1) (AID 2282961); details: HepG2 Sp1 cis-reporter transcription, actives raise or lower the signal
Sequence of Transcription factor Sp1 (Homo sapiens) (P08047 whole entry, looked up): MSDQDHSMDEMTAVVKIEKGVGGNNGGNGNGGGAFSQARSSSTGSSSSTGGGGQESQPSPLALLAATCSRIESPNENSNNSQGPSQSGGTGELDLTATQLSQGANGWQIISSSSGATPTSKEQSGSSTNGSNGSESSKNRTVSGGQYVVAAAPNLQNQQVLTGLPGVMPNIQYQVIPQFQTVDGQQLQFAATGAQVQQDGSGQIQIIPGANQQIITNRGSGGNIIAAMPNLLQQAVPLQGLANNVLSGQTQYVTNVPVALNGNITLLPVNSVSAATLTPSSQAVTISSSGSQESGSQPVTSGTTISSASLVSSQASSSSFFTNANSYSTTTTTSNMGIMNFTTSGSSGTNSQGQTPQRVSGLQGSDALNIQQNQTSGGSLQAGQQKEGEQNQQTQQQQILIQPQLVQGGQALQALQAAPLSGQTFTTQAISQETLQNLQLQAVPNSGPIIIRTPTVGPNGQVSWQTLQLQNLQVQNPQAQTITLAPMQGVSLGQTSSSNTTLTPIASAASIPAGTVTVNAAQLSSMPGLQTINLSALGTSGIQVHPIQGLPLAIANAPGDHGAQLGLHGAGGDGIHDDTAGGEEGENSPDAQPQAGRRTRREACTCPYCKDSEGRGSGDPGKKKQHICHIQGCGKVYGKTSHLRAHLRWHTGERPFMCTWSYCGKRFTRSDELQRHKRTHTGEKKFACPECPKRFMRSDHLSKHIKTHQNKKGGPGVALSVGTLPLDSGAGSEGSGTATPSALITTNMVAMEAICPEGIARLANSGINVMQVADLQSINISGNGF
In short: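 Chemicals are dosed onto HepG2 cells transfected with multiple cis-promoter reporter constructs, and after 24 h reporter RNA is reverse-transcribed, PCR-amplified and resolved by capillary electrophoresis for fluorescence quantitation; activity is scored up or down against DMSO.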

[13] = ATG_SREBP_CIS: Attagene CIS-FACTORIAL HepG2 Assay for human Sterol Regulatory Element Binding (SREBP) (AID 2282962); details: HepG2 Attagene cis-factorial SREBP reporter, mRNA; actives raise or lower the signal
In short: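 Values derive from bidirectional curve fitting with DMSO as baseline. The underlying measurement is reporter mRNA from cis-element-regulated units in transiently transfected HepG2, quantified by RT-PCR and capillary electrophoresis after 24 h exposure.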

[14] = target: Signal transducer and activator of transcription 3 (Homo sapiens) (UniProt P40763); assay: ATG_STAT3_CIS: Attagene CIS-FACTORIAL HepG2 Assay for human Signal Transducer and Activator of Transcription 3 (STAT3) (AID 2282963); details: HepG2, Attagene cis-factorial STAT3 reporter transcription; actives raise or lower the signal
Sequence of Signal transducer and activator of transcription 3 (Homo sapiens) (P40763 whole entry, looked up): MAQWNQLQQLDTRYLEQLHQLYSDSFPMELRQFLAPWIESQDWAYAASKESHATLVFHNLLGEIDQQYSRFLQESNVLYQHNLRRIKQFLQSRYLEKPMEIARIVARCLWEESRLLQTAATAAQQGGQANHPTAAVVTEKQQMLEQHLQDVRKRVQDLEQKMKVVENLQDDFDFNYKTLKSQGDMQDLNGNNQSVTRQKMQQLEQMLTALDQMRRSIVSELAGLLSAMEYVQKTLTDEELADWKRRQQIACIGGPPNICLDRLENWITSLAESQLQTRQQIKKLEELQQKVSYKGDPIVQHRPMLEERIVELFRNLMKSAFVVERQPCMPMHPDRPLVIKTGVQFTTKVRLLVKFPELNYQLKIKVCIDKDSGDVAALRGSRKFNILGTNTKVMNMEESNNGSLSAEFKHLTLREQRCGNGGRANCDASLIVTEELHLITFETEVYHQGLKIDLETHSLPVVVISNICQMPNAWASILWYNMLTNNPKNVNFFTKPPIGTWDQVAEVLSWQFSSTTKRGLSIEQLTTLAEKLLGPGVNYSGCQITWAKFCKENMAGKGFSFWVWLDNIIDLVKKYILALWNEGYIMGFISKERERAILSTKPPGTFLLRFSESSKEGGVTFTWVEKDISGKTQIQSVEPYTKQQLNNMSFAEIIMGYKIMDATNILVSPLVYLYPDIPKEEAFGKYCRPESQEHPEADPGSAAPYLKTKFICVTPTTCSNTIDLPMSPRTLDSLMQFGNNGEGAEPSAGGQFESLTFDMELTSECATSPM
In short: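 HepG2, MRTU-transfected, 24 h dosing. RNA → RT → PCR → FAM label → HpaI → CE. Bidirectional fit vs DMSO.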

[15] = ATG_TA_CIS: Attagene CIS-FACTORIAL HepG2 Assay for human TA Basal Promoter (AID 2282964); details: HepG2 Attagene CIS-factorial TA basal promoter reporter; actives raise or lower the signal
In short: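 Steps: transfect HepG2 with MRTUs; dose 24 h; isolate RNA, DNase-treat, reverse-transcribe; PCR and FAM-label reporter cDNA; digest with HpaI 2h at 37 C; run capillary electrophoresis. Activity fitted both directions against DMSO.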

[16] = ATG_TCF_b_cat_CIS: Attagene CIS-FACTORIAL HepG2 Assay for human T-Cell-Factor with beta-catenin (TCF/b-cat) (AID 2282965); details: HepG2 TCF/beta-catenin cis-reporter transcription, actives raise or lower the signal
In short: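 Using capillary electrophoresis as the read-out, labelled reporter cDNA fragments from transiently transfected HepG2 were sized and quantified. Exposure lasted 24 hours; activity in either direction was referenced to DMSO.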

[17] = ATG_GRE_CIS: Attagene CIS-FACTORIAL HepG2 Assay for human Glucocorticoid Response Elements (GRE) (AID 2282947); details: HepG2 GRE cis-reporter, Attagene multiplex mRNA; actives raise or lower the signal
In short: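 Cells (HepG2) bearing transfected cis-promoter reporter transcription units were treated with chemical for 24 hours. Reporter mRNA was measured via RT-PCR with capillary electrophoresis, and activity was fitted in both directions relative to DMSO.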

[18] = target: Hypoxia-inducible factor 1-alpha (Homo sapiens) (UniProt Q16665); assay: ATG_HIF1a_CIS: Attagene CIS-FACTORIAL HepG2 Assay for human Hypoxia Inducible Factor 1 (HIF1A) (AID 2282951); details: HepG2 Attagene cis-factorial HIF1a reporter transcription; actives raise or lower the signal
Sequence of Hypoxia-inducible factor 1-alpha (Homo sapiens) (Q16665 whole entry, looked up): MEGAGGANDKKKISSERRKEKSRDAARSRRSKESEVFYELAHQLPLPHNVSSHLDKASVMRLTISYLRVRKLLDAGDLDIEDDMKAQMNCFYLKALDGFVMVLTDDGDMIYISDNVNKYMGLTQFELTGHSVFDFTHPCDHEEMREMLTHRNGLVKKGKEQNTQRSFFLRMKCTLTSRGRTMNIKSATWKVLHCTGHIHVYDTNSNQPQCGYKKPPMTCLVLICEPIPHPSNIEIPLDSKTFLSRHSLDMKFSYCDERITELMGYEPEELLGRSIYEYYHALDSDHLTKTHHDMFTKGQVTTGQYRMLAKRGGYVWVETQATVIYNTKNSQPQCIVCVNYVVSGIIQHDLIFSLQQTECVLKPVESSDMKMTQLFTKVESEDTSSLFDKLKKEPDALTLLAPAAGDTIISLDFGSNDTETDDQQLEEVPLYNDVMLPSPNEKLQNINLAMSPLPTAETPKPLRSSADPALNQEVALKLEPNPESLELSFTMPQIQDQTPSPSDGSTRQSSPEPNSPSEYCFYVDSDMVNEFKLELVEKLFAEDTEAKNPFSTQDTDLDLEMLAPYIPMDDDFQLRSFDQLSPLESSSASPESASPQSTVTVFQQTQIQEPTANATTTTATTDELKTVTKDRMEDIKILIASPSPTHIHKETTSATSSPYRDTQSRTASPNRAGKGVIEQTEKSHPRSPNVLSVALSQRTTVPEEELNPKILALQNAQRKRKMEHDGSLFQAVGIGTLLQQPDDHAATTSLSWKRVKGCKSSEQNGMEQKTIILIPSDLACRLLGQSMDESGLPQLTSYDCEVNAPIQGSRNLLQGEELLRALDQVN
In short: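 Cis-element reporter constructs were transiently transfected into HepG2 cells, which were treated for 24 h; reporter RNA was reverse-transcribed, amplified, labelled and resolved by capillary electrophoresis.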

[19] = ATG_PBREM_CIS: Attagene CIS-FACTORIAL HepG2 Assay for human Phenobarbital-responsive Enhancer Module (PBREM) (AID 2282955); details: HepG2 PBREM cis-reporter, Attagene multiplexed transcription; actives raise or lower the signal
In short: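 Multiplexed cis-reporter readout in human hepatoma HepG2 cells; PBREM-regulated transcript quantified after 24 h exposure by fluorescent RT-PCR fragment analysis. Signal changes up or down fitted relative to DMSO.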

[20] = ATG_PXRE_CIS: Attagene CIS-FACTORIAL HepG2 Assay for human Pregnane X Receptor Element (PXRE) (AID 2282957); details: HepG2 Attagene CIS-FACTORIAL PXRE reporter, mRNA; actives raise or lower the signal
In short: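 Fluorescent capillary electrophoresis of amplified reporter cDNA gave the signal, collected 24 h after dosing HepG2 cells that held transfected cis-element reporter constructs.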

Measured: AC50

COc1cc(C)ccc1C(C)C
not listed: [17] | [18] | [19] | [20]
inactive: all other assays above

Cc1ccc(N)c([N+](=O)[O-])c1
not listed: [1]
inactive: all other assays above

CC(C)C1=CC2=CC[C@@H]3[C@](C)(CCC[C@@]3(C)C(=O)O)[C@H]2CC1
inactive: [2] | [3] | [4] | [5] | [19] | [9] | [12] | [14] | [16]
active: [17] 119 µM | [18] 100 µM | [6] 145 µM | [7] 106 µM | [8] 71.2 µM | [20] 1.33 µM | [10] 43.1 µM | [11] 169 µM | [13] 25.9 µM | [15] 89.6 µM

CC(=O)OCCC1CCCCC1
active: [20] 31.8 µM
not listed: [1]
inactive: all other assays above

CCCCCCCCCCCCCCCCCC#N
not listed: [1] | [16]
inactive: all other assays above

O=C1CC2CC1C1CCCC21 (stereo not drawn)
active: [20] 40.8 µM
not listed: [3] | [17]
inactive: all other assays above

CC(=O)c1ccc2c(c1)CCCC2
active: [20] 26.4 µM
not listed: [1]
inactive: all other assays above
